# Assay outcomes as filed in PubChem.
# SARS PLP yeast: blocks SARS-CoV papain-like protease in a yeast assay. S. cerevisiae expressing SARS-CoV PLpro, growth rescue. Potency, µM (titrated, usually from 32.9 µM), for the others: at the highest dose activity, positive = growth rescue, hits mostly activators. 330,000 tested, 0.19% active; further: potency means the concentration at half of the fitted maximal effect; 0% is about no effect; nearly all actives have a fitted effect of over 55% in size
# LmPK inh: inhibitors of Leishmania mexicana pyruvate kinase; Potency, µM (top dose mostly 57.5 µM), for the others: top-dose activity change, negative = inhibition, hits mostly inhibitors; Q27686; purified LmPK, Kinase-Glo ATP luminescence, 1 h; 290,000 tested, 0.37% active; active means well fitted curve in the direction sought with a large enough effect; inconclusive means small, poorly fitted or top-dose-only effect, or another doubt; inactive means no such curve, though single readings can be large; an effect the other way counts as inactive or inconclusive; further: potency means the concentration at half of the fitted maximal effect; on the % scale 0 is the no-effect control and ±100 the full control effect
# Target sequence (Q27686 whole entry, looked up): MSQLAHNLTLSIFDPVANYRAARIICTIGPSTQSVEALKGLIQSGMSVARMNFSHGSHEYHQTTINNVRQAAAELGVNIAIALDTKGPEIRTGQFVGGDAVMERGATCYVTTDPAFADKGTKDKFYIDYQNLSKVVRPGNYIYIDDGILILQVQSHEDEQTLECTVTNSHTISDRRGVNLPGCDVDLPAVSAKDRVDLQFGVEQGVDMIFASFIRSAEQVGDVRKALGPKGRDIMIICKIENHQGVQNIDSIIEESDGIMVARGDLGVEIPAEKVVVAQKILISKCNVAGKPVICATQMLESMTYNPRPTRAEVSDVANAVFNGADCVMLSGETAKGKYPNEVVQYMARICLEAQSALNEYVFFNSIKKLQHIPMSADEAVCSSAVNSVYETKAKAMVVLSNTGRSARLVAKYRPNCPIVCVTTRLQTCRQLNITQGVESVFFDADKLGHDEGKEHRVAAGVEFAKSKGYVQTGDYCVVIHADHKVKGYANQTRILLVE
#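 Pyruvate kinase activity monitored as ATP production (luciferase luminescence). Conditions: 0.1 nM enzyme, 0.5 mM PEP, 0.1 mM ADP, 1 h, RT; normalized against uninhibited and no-enzyme wells.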
# NS1 function inh: blocks influenza NS1 protein function; Potency, µM (highest dose often 46.1 µM), for the others: top-dose activity, positive = more growth; AID 2326; 270,000 tested, 0.4% active; further: potency means the concentration at half of the fitted maximal effect; actives are rising curves; nearly all actives have a fitted effect of over 50% in size
#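 Read-out: OD600 growth recovery of NS1-expressing budding yeast. Cells grown overnight at 30C in -URA glucose medium, washed, resuspended and diluted 1:100 in 2% galactose assay medium, pH 6.0. Same strain lacking NS1 served as positive control.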
# Shiga toxin inh: inhibitors of Shiga toxin in Vero cells. Vero cells, Shiga toxin protein synthesis inhibition reporter. inhibition, % at 38.7 µM. 290,000 tested, 9.2% active. AID 2315; in the data active means inhibition mostly above about 28%, no sharp cut-off; inactive means mostly below about 43%; further: 0% is about no effect
# CHX counter: affects cycloheximide protein synthesis inhibition readout, counter-screen | cell reporter, cycloheximide protein synthesis inhibition counterscreen | max response, % | 300,000 tested, 12% active | AID 2314; in the data active means max response mostly above about 13%, no sharp cut-off; inactive means mostly below about 14%; further: read at 38.3 µM for the half of the compounds with a filed dose; 0% is about no effect
# TbPYK inhibitor: T. brucei pyruvate kinase inhibition | TbPYK enzyme, Kinase-Glo Plus ATP luminescence, 45 min | 410,000 tested, 0.12% active | Q57TT1 | Potency, µM (titrated, usually from 76.8 µM), without a hit: at the top dose activity, negative = inhibition, most hits filed as inhibitors | AID 624173; active means well fitted curve in the direction sought with a large enough effect; inconclusive means small, poorly fitted or top-dose-only effect, or another doubt; inactive means no such curve, though single readings can be large; an effect the other way counts as inactive or inconclusive; further: potency means the concentration at half of the fitted maximal effect; on the % scale 0 is the no-effect control and ±100 the full control effect; nearly all actives have a fitted effect of over 50% in size
#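 Readout: single end-point luminescence (Kinase-Glo Plus, 10 min). Reaction conditions were TbPYK/substrate plus 130 uM ADP, 45 min at RT, pH 7.2 TEA buffer. No-enzyme wells served as controls, and data were normalized before concentration-response fitting.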
# * = called active by the depositor; ? = inconclusive; . = no result shown; + = active, no number; [ ] = remark or other dose. The sample as a whole holds a higher share of hits than the screen did. Unless noted, the call rests on the fitted dose curve.
SMILES,SARS PLP yeast,LmPK inh,NS1 function inh,Shiga toxin inh,CHX counter,TbPYK inhibitor
COc1cc(-c2n[nH]c(=S)n2-c2ccc(C)cc2)cc(OC)c1OC,-7%,9%,1%,3,17*,8.9µM*
O=C(NCC1CCCN(Cc2cccc(C(F)(F)F)c2)C1)c1ccc(F)cc1 (configuration not stated),1%,-1%,1%,-10,4,0%
O=C(Nc1cccc(Cl)c1)C1COc2ccccc2O1 (configuration not stated),-10%,2%,-17%,29,16*,-1%
COc1ccccc1NC(=O)c1ccccc1C(=O)Nc1ccccc1OC,-9%,9%,2%,-2,-3,1%
O=C1c2ccccc2C(=O)N1CCCN1C(=O)c2ccccc2C1=O,.,.,.,.,.,7%
O=C(NCCOC(=O)c1ccccc1)c1ccc([N+](=O)[O-])cc1,-3%,-2%,6%,4,-1,0%
FC(F)(F)c1ccc(Nc2nnnc3ccccc23)cc1,4%,-17%,.,36,21*,-5%
O=C(Nc1ccc(Cl)c(Cl)c1)N1CCCCCC1,1%,-3%,6%,90*,51*,1%
COc1ccc(NC(=O)NC(C)c2ccccc2)cc1 (configuration not stated),3%,-6%,9%,-9,-2,2%
CCC(C)NC(=O)CSc1nc2c(sc3ccccc32)c(=O)n1CCc1ccccc1 (configuration not stated),.,.,.,.,.,-10%
Cn1c(/N=C/c2c[nH]c3ccccc23)nc2ccccc21,-4%,-18%,-81%,18,2,3%
O=C(COc1ccccc1[N+](=O)[O-])Nc1ccc2c(c1)CCC2,5%,.,.,.,.,-6%
Cc1ccc(C(=O)NCCN2CCNC2=O)cc1,0%,4%,-2%,58*,28*,0%
COC(=O)C(CCSC)NC(=O)c1cc2c(n(-c3ccccc3)c1=O)CCCC2=O (configuration not stated),0%,2%,-2%,38,16*,1%
CCOC(=O)c1cc(-c2csc(COc3ccccc3Cl)n2)on1,0%,6%,-6%,-3,-1,5%
O=C(NCCc1ccccc1)c1ccc(S(=O)(=O)N2CCCCC2)cc1,.,.,.,.,.,4%
O=C(CCS(=O)(=O)c1cccs1)N1CCCC1,0%,-3%,6%,63*,18*,-1%
O=C(COc1ncnc2scc(-c3ccc(Cl)cc3)c12)NCc1ccco1,4%,3%,11%,53*,27,-2%
O=C(Nc1cccnc1)c1ccc(Br)s1,-6%,-5%,-33%,105*,31*,-3%
Cc1ccc(/C=C2\SC(=S)N(CCC(=O)NCCCN3CCOCC3)C2=O)cc1,0%,1%,-2%,25,14,2%
FCCCOc1ccc(-c2nccc(-c3ccc(F)cc3)n2)cc1,-13%,-3%,-5%,19,16,5%
Cc1ccccc1-c1nc2cc(Cl)ccc2o1,?,-22%,-7%,87,38*,4%
CN1CCN(c2cc3c(nn2)Oc2ccccc2N3C)CC1,.,.,.,.,.,-11%
CCN[C@@H]1C[C@H](N)[C@H](O[C@H]2OC(CN)=CC[C@H]2N)[C@@H](O)[C@H]1O[C@H]1OC[C@@](C)(O)[C@@H](NC)[C@@H]1O,.,.,.,.,.,3%
CCc1ccc(CNC(=O)c2c(C)oc3ncn(CC(C)C)c(=O)c23)cc1,.,.,.,.,.,5%
SMILES,SARS PLP yeast,LmPK inh,NS1 function inh,Shiga toxin inh,CHX counter,TbPYK inhibitor
COCC(=O)Nc1cc(C(=O)Nc2ccccc2C)ccc1Cl,-3%,-5%,-15%,89,8,-5%
CCOc1cccc(/C=N/NC(=O)c2cccnc2)c1O,0%,-4%,-17%,33,21*,-13%
Cc1ccc2nc(NC(=O)CCCC(=O)O)sc2c1,0%,-5%,3%,6,-3,3%
Cc1cc2nc(-c3ccc(SCc4ccccn4)nc3)[nH]c2cc1C,-6%,-7%,.,98*,34*,-3%
Cc1occc1C(=O)Nc1cccc(C(F)(F)F)c1,-71%,10%,-7%,14,14,8%
COc1ccc(/C=C(\C#N)C(=O)Nc2ccccn2)cc1,16%,-6%,-1%,84,21*,-8%
COCCCNC(=O)/C=C/c1ccc(Cl)cc1Cl,4%,-1%,-52%,54*,17*,0%
Cc1ccc(NC(=S)/C(=C(\[O-])c2ccc(C)c([N+](=O)[O-])c2)[n+]2ccccc2)cc1C,-13%,2%,1%,149*,70*,.
COc1cc(/C=N/N=C(N)N)ccc1OCc1ccc(Cl)cc1,-1%,0%,5%,76,40*,0%
O=[N+]([O-])c1ccc(/C=C/C2=NN(c3ccccc3)C(c3ccco3)C2)o1 (configuration not stated),-8%,-3%,.,15,12,-19%
O=C(Cc1ccccc1)Nc1nnc(-c2ccco2)s1,3%,-3%,-5%,135*,34*,0%
CCOc1ccc(NC(=O)c2[nH]c(C)c(C(C)=O)c2C)cc1,-2%,-6%,-7%,43*,31*,1%
CCOC(=O)c1sc(NC(=O)CSCc2c(C)noc2C)nc1C,2%,.,.,.,.,-1%
COc1ccc(OCCn2c(NC(=O)c3ccco3)nc3ccccc32)cc1,1%,-2%,4%,68,20*,-1%
COC(=O)C(C)N1C(=O)S/C(=C\c2ccc(-c3ccc(C(=O)O)cc3C)o2)C1=O (configuration not stated),-1%,-2%,2%,89*,44*,-21%
COc1cc(/C=N/O)ccc1OCc1ccc(Cl)cc1,-1%,-3%,-31%,70,37*,.
Cc1oc(-c2ccccc2Cl)nc1CS(=O)CC(=O)NCc1ccccc1Cl (configuration not stated),-1%,-4%,-9%,-1,-2,-4%
Cc1ccc(C(=O)c2ccccc2C(=O)O)c(O)c1,6%,1%,-4%,-13,-4,-7%
Cc1ccc(Cl)cc1N1CCN(C(=O)c2cn(C)c3ccc(S(=O)(=O)N4CCCC4)cc3c2=O)CC1,.,.,.,.,.,-2%
CCCCn1c(O)c(/C(C)=N/NC(=O)Nc2ccccc2)c(=O)[nH]c1=O,-1%,5%,-8%,39*,31*,5%
O=C(NN=C1C2CC3CC(C2)CC1C3)c1ccncc1,-1%,-4%,18%,5,0,-4%
CS(=O)(=O)Nc1ccc(C(=O)NCCSC2CCCCC2)cc1,2%,0%,-6%,18,9,4%
CCCCCC(=O)Nc1ccc2oc(-c3cncc(Br)c3)nc2c1,1%,7%,-35%,31,26*,0%
C/C(=N\O)c1sc(-c2ccccc2)nc1C,-7%,?,.,98*,46*,-1%
Cc1ccc(NCC(=O)N/N=C/c2ccncc2)cc1,-2%,-2%,-3%,7,7,3%
CCCN(C)C[C@H]1Oc2cc(C#Cc3ccc(F)cc3)ccc2S(=O)(=O)N([C@H](C)CO)C[C@@H]1C,.,.,.,.,.,1%
C/C(=N\NC(=O)c1cc(C(C)C)[nH]n1)c1ccncc1,0%,4%,-17%,49*,32,-5%
Cc1noc(C)c1-c1ccc2ncnc(NCc3ccco3)c2c1,.,.,.,-5,3,.
Cc1ccc(N=C2CCCN2Cc2ccccc2)c(C#N)c1,-4%,0%,0%,+,18*,-3%
